According to the supplement of paper PMC6555819:

tested on: VDR:RXRa (NR concentration 270 nM, RXRa partner concentration 90 nM); assay: PBM binding z-score (relative to random genomic background probes); higher = stronger binding; sequences stand for … in GC…GCGATTGACAGCGTAGAATGAAGG
Procedure: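 Protein-binding microarray (Agilent 4x180K custom design, double-stranded 60-nt probes: 5' GC cap, 34-nt variable region, 24-nt constant primer region; full probe sequence given). Purified or IVT nuclear receptor:RXRα heterodimers (3:1 NR:RXRα, mostly 270:90 nM) or homodimers were incubated for 1 h in PBS with 2% milk and no ligand, then detected with Alexa488 antibodies. Fluorescence from o1-orientation probes (~5 replicates averaged) was converted to z-scores against 500 random hg19 background probes. Variable regions are seed direct-repeat (DR0–DR5) sites, all their single-nucleotide variants and half-site ablations.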

Which PBM binding z-score does the source give for TCATATGGGTAAATGCTAGGTGAAAGTCCGATCT here?
Its PBM binding z-score is 0.528.

With CCTTACGGATCAAGGTTATAGCACGGGTGGTACG as the sequence, how does the PBM binding z-score read?
The PBM binding z-score was 0.474.

For CCTACTGGGGCAAAAAGGTCATTGATGCCGATAA, which PBM binding z-score is on record?
Its PBM binding z-score is 5.42.

Which PBM binding z-score does the source give for GCTGCTAGGTCAGGTGGGTCAGCTAACGGGTACG here?
Its PBM binding z-score is 2.75.

For ACTAGTTGGTCAGCTGAGGTCACCCACAATTCGG, which PBM binding z-score is on record?
The PBM binding z-score was 4.46.

How did the PBM binding z-score turn out when AATACAGGGTCATCGTAGGCCATAGTACGCACAG was run?
Its PBM binding z-score is 5.58.

How did the PBM binding z-score turn out when ACAGACAGGTGCTGAAGGTAACTCAGGCTATCAT was run?
Its PBM binding z-score is -0.264.

For CCTTACGGGTCACTGACAGGTTATACCATTTGGA, which PBM binding z-score is on record?
The PBM binding z-score was 3.9.

For TCTAGTTGGTCACAGAGGTCACACACGACGGGTA, which PBM binding z-score is on record?
Its PBM binding z-score is 6.44.

How did the PBM binding z-score turn out when TCATATAGGTAAAGGTGGAAGTCGAACGATATGA was run?
The PBM binding z-score was 0.368.

CCTATTAGTTGACCATAAGGGCATCCGAAGCTCG was tested. Which PBM binding z-score did it give?
Its PBM binding z-score is 0.862.

How did the PBM binding z-score turn out when ACTATTAGTTGACTTAGGGCAACAGATACGACGC was run?
Its PBM binding z-score is 0.323.

With ACTATTAGTTGACTTAGGGTAACCGATACGACGC as the sequence, how does the PBM binding z-score read?
The PBM binding z-score was 0.225.

CAGCCTATGTCAGGGCCAGTATAGGAGGAACGTT was tested. Which PBM binding z-score did it give?
Its PBM binding z-score is -0.493.

For ACTAGTAGTTGAGACGAGGGCAACCGATAGGTTG, which PBM binding z-score is on record?
The PBM binding z-score was 0.766.

How did the PBM binding z-score turn out when GGAACGAGGGCAAGGTGATAGCAGAGTTTGATGG was run?
The PBM binding z-score was 0.867.

For CCTACTGGGCAACGAAAGGTCATTGATTCAGTGA, which PBM binding z-score is on record?
The PBM binding z-score was 3.7.

Which PBM binding z-score does the source give for CCTACTGGGCCAAGGTCATGGATCAGTCAAAGCA here?
The PBM binding z-score was 3.05.

How did the PBM binding z-score turn out when ACTAGCAGGCTAAGTTTGGGTCACTCAAACAAAG was run?
The PBM binding z-score was 0.216.

CGTCCAAGGTCAGAGAGGTCAGTGGATGCCGAGT was tested. Which PBM binding z-score did it give?
The PBM binding z-score was 7.33.

Which PBM binding z-score does the source give for CTACCAAGGTGAACAAGGTCGTTTATTACTATTC here?
The PBM binding z-score was 6.54.

CTTCCAAGGTCAGAGAGGTCAGTGAATGCCGAGT was tested. Which PBM binding z-score did it give?
The PBM binding z-score was 7.43.

With TGAATGAGGTTAAAGATCACGGAACGTGGCGTCG as the sequence, how does the PBM binding z-score read?
The PBM binding z-score was 2.22.

TCTGCTAGGACAACGATGGTCAGCTAATCTGCTA was tested. Which PBM binding z-score did it give?
Its PBM binding z-score is -0.784.

With CCTGGTTGGTCAGGAGGTCACACACCGGATATGA as the sequence, how does the PBM binding z-score read?
Its PBM binding z-score is 3.73.

CGAACTAGGTCAAGGACAGTGATTCTCCGCACGC was tested. Which PBM binding z-score did it give?
Its PBM binding z-score is 1.48.

GCTTGTAGATCAAGTTTAAGAAAGACTAAGCTAA was tested. Which PBM binding z-score did it give?
Its PBM binding z-score is -0.096.

With ATCTCTTGGTAAAGTTCAGTGAAAGATCGATAGA as the sequence, how does the PBM binding z-score read?
Its PBM binding z-score is 1.6.

How did the PBM binding z-score turn out when TAGCCTAGGTCATGGGACAGTATACCACGCGAAC was run?
Its PBM binding z-score is 2.17.

For GATACAGGGTCAAGGACAGAGTACGCGTATTGAT, which PBM binding z-score is on record?
Its PBM binding z-score is 4.78.

Which PBM binding z-score does the source give for CCTATTAGTTGACCATAAGGACAACCGAAGCTCG here?
Its PBM binding z-score is 1.07.

Which PBM binding z-score does the source give for ATATGTAGGTTAGCTTGGGTCATTCAGACTAGGC here?
Its PBM binding z-score is 2.64.

With CCTAGTTGGTCTGGAGGTCACACACCGGATATGA as the sequence, how does the PBM binding z-score read?
The PBM binding z-score was 4.03.

How did the PBM binding z-score turn out when ACTAGCAGGCCAAGTTTGAGTCACTCAAACAAAG was run?
The PBM binding z-score was -0.614.

With ATCTCTAGGTAAAAGTTCACTGAATCCCGAGGAT as the sequence, how does the PBM binding z-score read?
The PBM binding z-score was 2.58.

With TCTAGTTGGTAACGGAGGTCACACACGACGGGTA as the sequence, how does the PBM binding z-score read?
Its PBM binding z-score is 3.8.

How did the PBM binding z-score turn out when TCGAGTAGGTTGGGGGCATTCAGAATGGCGTCGA was run?
Its PBM binding z-score is 2.65.

For ACTAGCAGGCCAAGTTCGGGTCACTCAAACAAAG, which PBM binding z-score is on record?
The PBM binding z-score was 2.43.

ATCTCTAGGTAAGAGTCAGTTCAGTGAAGAACGC was tested. Which PBM binding z-score did it give?
Its PBM binding z-score is 0.748.

For CCTACTGGGCTAAGGTCATTGATCAGTCAAAGCA, which PBM binding z-score is on record?
Its PBM binding z-score is 3.39.
